# Records with an inconclusive call do not appear. Where a call stands in place of a potency, no number is given. A number with no mark means an inactive call. Active and inactive are the calls of the source. The call rests on the fitted dose curve; in most records, active means well fitted curve in the direction sought with a large enough effect; inconclusive means small, poorly fitted or top-dose-only effect, or another doubt; inactive means no such curve, though single readings can be large; an effect the other way counts as inactive or inconclusive.
# Legend:
# [1] = test system: MCC-13; experiment: qHTS assay to identify novel small-molecules to repurpose for Merkel cell carcinoma treatment (AID 1296009); details: MCC and control cell lines, CellTiter-Glo viability, 72 h; series mostly up to 46 µM; further: nearly all actives have a fitted effect of over 60% in size
# Outline: (§1)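 72 hr, 37 degree celsius; NPC 8-pt / MIPE 11-pt dose response; compound pinned in DMSO; CellTiter-Glo, 10 min RT, luminescence; normalized to no-cell and DMSO controls.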
# [2] = test system: MCC-26; experiment: as above; details: MCC and control cell lines, CellTiter-Glo viability, 72 h; series mostly up to 46 µM
# Outline: as §1
# [3] = test system: MKL-1; experiment: as above; details: MCC and control cell lines, CellTiter-Glo viability, 72 h; series mostly up to 46 µM
# Outline: as §1
# [4] = test system: MKL-2; experiment: as above; details: MCC and control cell lines, CellTiter-Glo viability, 72 h; series mostly up to 46 µM
# Outline: as §1
# [5] = test system: NIH3T3; experiment: as above; details: MCC and control cell lines, CellTiter-Glo viability, 72 h; at 44.8 µM (top of the series) unless noted
# Outline: as §1
# [6] = test system: UISO; experiment: as above; details: MCC and control cell lines, CellTiter-Glo viability, 72 h; series mostly up to 46 µM
# Outline: as §1
# [7] = test system: WaGa; experiment: as above; details: MCC and control cell lines, CellTiter-Glo viability, 72 h; series mostly up to 46 µM
# Outline: as §1
# [8] = test system: C33A; experiment: Primary qHTS to identify gynecologic anti-cancer compounds using libraries of approved drugs and bioactive compounds (AID 1345084); details: Gynecologic cancer cell panel viability, ATPlite luminescence, 48 h; series mostly up to 57.5 µM; further: nearly all actives have a fitted effect of over 55% in size
# Outline: (§2)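 Five-concentration response, 48 h; readout is ATP-driven luciferase luminescence.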
# [9] = test system: CAOV3; experiment: as above; details: Gynecologic cancer cell panel viability, ATPlite luminescence, 48 h; series mostly up to 57.5 µM
# Outline: as §2
# [10] = test system: CASKI; experiment: as above; details: Gynecologic cancer cell panel viability, ATPlite luminescence, 48 h; series mostly up to 57.5 µM
# Outline: as §2
# [11] = test system: Es-2; experiment: as above; details: Gynecologic cancer cell panel viability, ATPlite luminescence, 48 h; series mostly up to 57.5 µM
# Outline: as §2
# [12] = test system: HeLa; experiment: as above; details: Gynecologic cancer cell panel viability, ATPlite luminescence, 48 h; series mostly up to 57.5 µM
# Outline: as §2
# [13] = test system: Hek293T; experiment: as above; details: Gynecologic cancer cell panel viability, ATPlite luminescence, 48 h, control line for the selectivity index; series mostly up to 57.5 µM
# Outline: as §2
# [14] = test system: JEG-3; experiment: as above; details: Gynecologic cancer cell panel viability, ATPlite luminescence, 48 h; series mostly up to 57.5 µM
# Outline: as §2
# [15] = test system: OV90; experiment: as above; details: Gynecologic cancer cell panel viability, ATPlite luminescence, 48 h; series mostly up to 57.5 µM
# Outline: as §2
# [16] = test system: PA-1; experiment: as above; details: Gynecologic cancer cell panel viability, ATPlite luminescence, 48 h; series mostly up to 57.5 µM
# Outline: as §2
# [17] = test system: SKOV3; experiment: as above; details: Gynecologic cancer cell panel viability, ATPlite luminescence, 48 h; series mostly up to 57.5 µM
# Outline: as §2
# [18] = test system: Tov-21-G; experiment: as above; details: Gynecologic cancer cell panel viability, ATPlite luminescence, 48 h; series mostly up to 57.5 µM
# Outline: as §2
# [19] = test system: Tov112D; experiment: as above; details: Gynecologic cancer cell panel viability, ATPlite luminescence, 48 h; series mostly up to 57.5 µM
# Outline: as §2
# [20] = Drug repurposing screens with cells derived from glioblastoma tumor samples (AID 1345199); details: GBM patient neurospheres viability, ATP luminescence, 48 h; further: nearly all actives have a fitted effect of over 40% in size; further: potency means the concentration at half of the fitted maximal effect
# Outline: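 Four patient lines of CD133+ GBM neurospheres were screened at several concentrations; hits were retested in those lines plus three slower-growing GBM lines, using 48-hour treatment and ATP-based viability.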
# [21] = at 45.9 µM (top of the series), tumour line B
# [22] = at 46 µM (top of the series), tumour line A
# [23] = at 46.1 µM (top of the series), tumour line C
# [24] = at 20 µM (top of the series), tumour line C
# [25] = at 21.2 µM (top of the series), tumour line B
# [26] = at 21.2 µM (top of the series), tumour line D
# [27] = at 21.3 µM (top of the series), tumour line A
# [28] = at 45.9 µM (top of the series), tumour line D
smiles,measurement,setting,value
Cc1cc(C)nc(NS(=O)(=O)c2ccc(N)cc2)n1,outcome,[1],inactive
same,outcome,[2],inactive
same,outcome,[3],inactive
same,outcome,[4],inactive
same,outcome,[5],inactive
same,outcome,[6],inactive
same,outcome,[7],inactive
same,outcome,[8],inactive
same,outcome,[9],inactive
same,outcome,[10],inactive
same,outcome,[11],inactive
same,outcome,[12],inactive
same,outcome,[13],inactive
same,outcome,[14],inactive
same,Potency,[15],inactive
same,outcome,[16],inactive
same,outcome,[17],inactive
same,outcome,[18],inactive
same,outcome,[19],inactive
same,"activity, negative = cell killing",[20]; [21],-8.37%
same,"activity, negative = cell killing",[20]; [22],-19.9%
same,"activity, negative = cell killing",[20]; [23],-16.8%
CC(CN(C)C)C(C)(O)Cc1ccc(Cl)cc1 (stereo unspecified),outcome,[1],inactive
same,outcome,[2],inactive
same,outcome,[3],inactive
same,outcome,[4],inactive
same,outcome,[5],inactive
same,outcome,[6],inactive
same,outcome,[7],inactive
same,outcome,[8],inactive
same,outcome,[9],inactive
same,outcome,[10],inactive
same,outcome,[11],inactive
same,outcome,[12],inactive
same,outcome,[13],inactive
same,outcome,[14],inactive
same,Potency,[15],inactive
same,outcome,[16],inactive
same,outcome,[17],inactive
same,outcome,[18],inactive
same,outcome,[19],inactive
same,"activity, negative = cell killing",[20]; [21],-15.1%
same,"activity, negative = cell killing",[20]; [23],-8.21%
same,Potency,[20]; tumour line A,20 µM (active)
CC(=O)N(CC(O)CN(C(C)=O)c1c(I)c(C(=O)NCC(O)CO)c(I)c(C(=O)NCC(O)CO)c1I)c1c(I)c(C(=O)NCC(O)CO)c(I)c(C(=O)NCC(O)CO)c1I (stereo unspecified),outcome,[1],inactive
same,outcome,[2],inactive
same,outcome,[3],inactive
same,outcome,[4],inactive
same,outcome,[5],inactive
same,outcome,[6],inactive
same,outcome,[7],inactive
same,outcome,[8],inactive
same,outcome,[9],inactive
same,outcome,[10],inactive
same,outcome,[11],inactive
same,outcome,[12],inactive
same,outcome,[13],inactive
same,outcome,[14],inactive
same,Potency,[15],inactive
same,outcome,[16],inactive
same,outcome,[17],inactive
same,outcome,[18],inactive
same,outcome,[19],inactive
same,"activity, negative = cell killing",[20]; [24],4.37%
same,"activity, negative = cell killing",[20]; [25],-1.18%
same,"activity, negative = cell killing",[20]; [26],15.1%
same,"activity, negative = cell killing",[20]; [27],-9.07%
COc1nccnc1NS(=O)(=O)c1ccc(N)cc1,outcome,[1],inactive
same,outcome,[2],inactive
same,outcome,[3],inactive
same,outcome,[4],inactive
same,outcome,[5],inactive
same,outcome,[6],inactive
same,outcome,[7],inactive
same,outcome,[8],inactive
same,outcome,[9],inactive
same,outcome,[10],inactive
same,outcome,[11],inactive
same,outcome,[12],inactive
same,outcome,[13],inactive
same,outcome,[14],inactive
same,Potency,[15],inactive
same,outcome,[16],inactive
same,outcome,[17],inactive
same,outcome,[18],inactive
same,outcome,[19],inactive
same,"activity, negative = cell killing",[20]; [21],0.463%
same,"activity, negative = cell killing",[20]; [28],-17.5%
same,"activity, negative = cell killing",[20]; [22],-24.3%
same,"activity, negative = cell killing",[20]; [23],-3.06%
Nc1ccc(C(=O)Oc2ccccc2)c(O)c1,outcome,[1],inactive
same,outcome,[2],inactive
same,outcome,[3],inactive
same,outcome,[4],inactive
same,outcome,[5],inactive
same,outcome,[6],inactive
same,outcome,[7],inactive
same,outcome,[8],inactive
same,outcome,[9],inactive
same,outcome,[10],inactive
same,outcome,[11],inactive
same,outcome,[12],inactive
same,outcome,[13],inactive
same,outcome,[14],inactive
same,Potency,[15],inactive
same,outcome,[16],inactive
same,outcome,[17],inactive
same,outcome,[18],inactive
same,outcome,[19],inactive
same,"activity, negative = cell killing",[20]; [23],-12.2%
same,Potency,[20]; tumour line A,11.2 µM (active)
O=c1[nH]c(=O)n([C@H]2C[C@H](O)[C@@H](CO)O2)cc1I,outcome,[1],inactive
same,outcome,[2],inactive
same,outcome,[3],inactive
same,outcome,[4],inactive
same,outcome,[5],inactive
same,outcome,[7],inactive
same,outcome,[8],inactive
same,outcome,[10],inactive
same,outcome,[11],inactive
same,outcome,[12],inactive
same,outcome,[13],inactive
same,outcome,[14],inactive
same,Potency,[15],inactive
same,outcome,[16],inactive
same,outcome,[17],inactive
same,outcome,[18],inactive
same,outcome,[19],inactive
same,"activity, negative = cell killing",[20]; [24],-27.4%
same,"activity, negative = cell killing",[20]; [25],-17%
same,"activity, negative = cell killing",[20]; [27],-18.1%
COc1ccc(C(=O)NCc2ccc(OCCN(C)C)cc2)cc1OC,outcome,[1],inactive
same,outcome,[2],inactive
same,outcome,[3],inactive
same,outcome,[4],inactive
same,outcome,[6],inactive
same,outcome,[7],inactive
same,outcome,[8],inactive
same,outcome,[9],inactive
same,outcome,[10],inactive
same,outcome,[11],inactive
same,outcome,[12],inactive
same,outcome,[13],inactive
same,outcome,[14],inactive
same,Potency,[15],inactive
same,outcome,[16],inactive
same,outcome,[17],inactive
same,outcome,[18],inactive
same,outcome,[19],inactive
same,"activity, negative = cell killing",[20]; [21],-21.3%
same,"activity, negative = cell killing",[20]; [28],-4.36%
CC(=O)OCC(COC(C)=O)OC(C)=O,outcome,[1],inactive
same,outcome,[2],inactive
same,outcome,[3],inactive
same,outcome,[4],inactive
same,outcome,[5],inactive
same,outcome,[6],inactive
same,outcome,[7],inactive
same,outcome,[8],inactive
same,outcome,[10],inactive
same,outcome,[11],inactive
same,outcome,[12],inactive
same,outcome,[13],inactive
same,outcome,[14],inactive
same,Potency,[15],inactive
same,outcome,[16],inactive
same,outcome,[17],inactive
same,outcome,[18],inactive
same,outcome,[19],inactive
same,"activity, negative = cell killing",[20]; [21],7.15%
same,"activity, negative = cell killing",[20]; [28],15.4%
same,"activity, negative = cell killing",[20]; [22],-13.4%
same,"activity, negative = cell killing",[20]; [23],1.43%
CN(C/C=C/C#CC(C)(C)C)Cc1cccc2ccccc12,outcome,[1],inactive
same,outcome,[2],inactive
same,outcome,[3],inactive
same,outcome,[4],inactive
same,outcome,[6],inactive
same,outcome,[7],inactive
same,outcome,[8],inactive
same,outcome,[9],inactive
same,outcome,[10],inactive
same,outcome,[11],inactive
same,outcome,[12],inactive
same,outcome,[13],inactive
same,outcome,[14],inactive
same,Potency,[15],inactive
same,outcome,[16],inactive
same,outcome,[17],inactive
same,outcome,[18],inactive
same,outcome,[19],inactive
same,"activity, negative = cell killing",[20]; [23],-0.19%
same,Potency,[20]; tumour line A,20 µM (active)
C[n+]1ccccc1/C=N/O,outcome,[1],inactive
same,outcome,[2],inactive
same,outcome,[3],inactive
same,outcome,[4],inactive
same,outcome,[5],inactive
same,outcome,[6],inactive
same,outcome,[7],inactive
same,outcome,[8],inactive
same,outcome,[9],inactive
same,outcome,[10],inactive
same,outcome,[11],inactive
same,outcome,[12],inactive
same,outcome,[13],inactive
same,outcome,[14],inactive
same,Potency,[15],inactive
same,outcome,[17],inactive
same,outcome,[18],inactive
same,outcome,[19],inactive
same,"activity, negative = cell killing",[20]; [24],-23.9%
same,"activity, negative = cell killing",[20]; [25],-15%
same,"activity, negative = cell killing",[20]; [26],-26.7%
same,"activity, negative = cell killing",[20]; [27],-10.2%
O=C(O)[C@@H]1[C@H]2C[C@H]3c4[nH]c5ccccc5c4CCN3C[C@@H]2CC[C@@H]1O,outcome,[1],inactive
same,outcome,[2],inactive
same,outcome,[3],inactive
same,outcome,[4],inactive
same,outcome,[5],inactive
same,outcome,[6],inactive
same,outcome,[7],inactive
same,outcome,[8],inactive
same,outcome,[9],inactive
same,outcome,[10],inactive
same,outcome,[11],inactive
same,outcome,[12],inactive
same,outcome,[13],inactive
same,outcome,[14],inactive
same,outcome,[16],inactive
same,outcome,[17],inactive
same,outcome,[18],inactive
same,outcome,[19],inactive
same,"activity, negative = cell killing",[20]; [24],-17%
same,"activity, negative = cell killing",[20]; [25],2.22%
same,"activity, negative = cell killing",[20]; [27],-34.6%
